Measured values published in PubChem BioAssay (Tox21).
Records with an inconclusive call do not appear. The source made the active and inactive calls. Calls come from the whole dose curve; as a rule, active = well fitted curve in the direction sought with a large enough effect in the repeat runs; inconclusive = weak or mixed curves; inactive = no such curve, though single readings can be large; an effect the other way counts as inactive or inconclusive.

Experiments:
[1] = qHTS RealTime-Glo MT Cell Viability Assay in HepG2 cells - 40 hour (AID 1224870); note: nearly all actives have a fitted effect of over 50% in size
Procedure, shortened: (§1)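 HepG2 cells mixed with RealTime-Glo MT reagents (NanoLuc plus cell-permeant prosubstrate) were seeded at 600 cells/well, incubated 5 h at 37 C/5% CO2, then pinned with compounds in DMSO; nonlytic luminescence tracked viability during 40 h treatment.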

[2] = A CellTox Green Cytotoxicity Assay to monitor cytotoxicity in HEK293 cells - 40 hour (AID 1224871); note: nearly all actives have a fitted effect of over 45% in size
Procedure, shortened: (§2)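 Cells (HEK293, 600/well) and dye reagent are dispensed together. After 5 h at 37 C, 23 nL compound is pinned in. Plates stay at 37 C for 40 h with fluorescence read at 0h, 8h, 16h, 24h, 32h and 40h.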

[3] = qHTS RealTime-Glo MT Cell Viability Assay in HEK293 cells - 16 hour (AID 1224872); note: nearly all actives have a fitted effect of over 50% in size; note: potency is the fitted concentration of half-maximal effect; for activity change, negative = cytotoxicity: top concentration of the series differs between compounds
Procedure, shortened: (§3)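 Luminescence generated by NanoLuc from substrate produced by living HEK293 cells served as the viability signal. Each value reflects the reading at its stated time point during continuous 40 h compound exposure at 37 C.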

[4] = qHTS RealTime-Glo MT Cell Viability Assay in HepG2 cells - 8 hour (AID 1224873); note: nearly all actives have a fitted effect of over 55% in size
Procedure, shortened: as §1

[5] = qHTS RealTime-Glo MT Cell Viability Assay in HEK293 cells - 40 hour (AID 1224874); conditions: RealTime-Glo luminescence; max response: hits give low values; note: nearly all actives have a fitted effect of over 50% in size; note: potency is the fitted concentration of half-maximal effect
Procedure, shortened: (§4)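 Real-time viability in HEK293: signal arises when living cells convert a prosubstrate for NanoLuc in the medium, so luminescence tracks viable cell number. Compound (23 nL, DMSO) added 5 h post-seeding; kinetic reads at 0–40 h, 37 C.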

[6] = A CellTox Green Cytotoxicity Assay to monitor cytotoxicity in HEK293 cells - 24 hour (AID 1224875); note: series mostly up to about 77 µM; nearly all actives have a fitted effect of over 45% in size
Procedure, shortened: as §2

[7] = A CellTox Green Cytotoxicity Assay to monitor cytotoxicity in HepG2 cells - 16 hour (AID 1224876); note: nearly all actives have a fitted effect of over 45% in size
Procedure, shortened: (§5)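 Cells and non-lytic dye reagent are dispensed together (600 HepG2 cells/well) and incubated 5 h before DMSO compound transfer. Kinetic fluorescence is then recorded in the same wells during 40 h at 37 C.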

[8] = qHTS RealTime-Glo MT Cell Viability Assay in HepG2 cells - 32 hour (AID 1224877); note: nearly all actives have a fitted effect of over 55% in size
Procedure, shortened: (§6)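 Tox21 10K library screened in qHTS format on HepG2 cells carrying RealTime-Glo reagents. Compounds were added after a 5 h preincubation, and the luminescent signal from continuous culture was measured repeatedly during 40 h treatment.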

[9] = A CellTox Green Cytotoxicity Assay to monitor cytotoxicity in HepG2 cells - 24 hour (AID 1224878); note: nearly all actives have a fitted effect of over 45% in size
Procedure, shortened: as §5

[10] = A CellTox Green Cytotoxicity Assay to monitor cytotoxicity in HepG2 cells - 40 hour (AID 1224879); note: nearly all actives have a fitted effect of over 40% in size
Procedure, shortened: as §5

[11] = qHTS RealTime-Glo MT Cell Viability Assay in HEK293 cells - 0 hour (AID 1224880)
Procedure, shortened: as §4

[12] = A CellTox Green Cytotoxicity Assay to monitor cytotoxicity in HEK293 cells - 32 hour (AID 1224881); note: nearly all actives have a fitted effect of over 40% in size
Procedure, shortened: as §2

[13] = A CellTox Green Cytotoxicity Assay to monitor cytotoxicity in HepG2 cells - 0 hour (AID 1224882); note: nearly all actives have a fitted effect of over 35% in size
Procedure, shortened: as §5

[14] = A CellTox Green Cytotoxicity Assay to monitor cytotoxicity in HepG2 cells - 32 hour (AID 1224883); note: nearly all actives have a fitted effect of over 50% in size
Procedure, shortened: as §5

[15] = A CellTox Green Cytotoxicity Assay to monitor cytotoxicity in HEK293 cells - 8 hour (AID 1224884); note: nearly all actives have a fitted effect of over 35% in size
Procedure, shortened: as §2

[16] = qHTS RealTime-Glo MT Cell Viability Assay in HepG2 cells - 16 hour (AID 1224885); note: nearly all actives have a fitted effect of over 50% in size
Procedure, shortened: as §6

[17] = qHTS RealTime-Glo MT Cell Viability Assay in HEK293 cells - 8 hour (AID 1224887)
Procedure, shortened: as §4

[18] = A CellTox Green Cytotoxicity Assay to monitor cytotoxicity in HEK293 cells - 16 hour (AID 1224888); note: nearly all actives have a fitted effect of over 35% in size
Procedure, shortened: as §2

[19] = qHTS RealTime-Glo MT Cell Viability Assay in HepG2 cells - 0 hour (AID 1224889); note: nearly all actives have a fitted effect of over 50% in size
Procedure, shortened: as §6

[20] = qHTS RealTime-Glo MT Cell Viability Assay in HEK293 cells - 24 hour (AID 1224886)
Procedure, shortened: as §3
% is set by controls: 0 for no effect and ±100 for the full control effect.

O=C1C=CCCC1
inactive: Potency [1] | Potency [2] | Potency [3] | outcome [4] | max response [5] -0.315% | Potency [6] | Potency [7] | Potency [8] | Potency [9] | Potency [10] | Potency [11] | Potency [12] | Potency [13] | Potency [14] | Potency [15] | outcome [16] | Potency [17] | Potency [18] | Potency [19]

C[C@@H](O)[C@H]1C(=O)N2C(C(=O)O)=C(S[C@@H]3CN[C@H](CNS(N)(=O)=O)C3)[C@H](C)[C@H]12
inactive: Potency [1] | Potency [2] | Potency [3] | outcome [4] | max response [5] 2.56% | Potency [6] | Potency [7] | Potency [8] | Potency [9] | Potency [10] | Potency [11] | Potency [12] | Potency [13] | Potency [14] | Potency [15] | outcome [16] | Potency [17] | Potency [18] | Potency [19]

O=C(OC1C[C@H]2CC[C@@H](C1)[N+]21CCCC1)C(O)(c1ccccc1)c1ccccc1 (some centres not stated)
inactive: Potency [1] | Potency [2] | Potency [3] | outcome [4] | max response [5] 0.515% | Potency [6] | Potency [7] | Potency [8] | Potency [9] | Potency [10] | Potency [11] | Potency [12] | Potency [13] | outcome [16] | Potency [20] | Potency [17] | Potency [18] | Potency [19]

Nc1ccc(C(=O)Oc2ccccc2)c(O)c1
inactive: Potency [1] | Potency [2] | Potency [3] | outcome [4] | max response [5] -15.9% | Potency [6] | Potency [7] | Potency [8] | Potency [9] | Potency [10] | Potency [11] | Potency [12] | Potency [13] | Potency [14] | outcome [16] | Potency [20] | Potency [17] | Potency [18] | Potency [19]

CC/C=C\CCO
inactive: Potency [1] | Potency [2] | Potency [3] | outcome [4] | max response [5] 15.9% | Potency [6] | Potency [7] | Potency [8] | Potency [9] | Potency [10] | Potency [11] | Potency [12] | Potency [13] | Potency [15] | outcome [16] | Potency [20] | Potency [17] | Potency [18] | Potency [19]

OCCc1ccncc1
inactive: Potency [1] | Potency [2] | Potency [3] | outcome [4] | max response [5] -8.09% | Potency [6] | Potency [7] | Potency [8] | Potency [9] | Potency [10] | Potency [11] | Potency [12] | Potency [13] | Potency [15] | outcome [16] | Potency [20] | Potency [17] | Potency [19]

Cc1cc(C)n(CO)n1
inactive: Potency [1] | Potency [2] | Potency [3] | outcome [4] | max response [5] 1.2% | Potency [6] | Potency [7] | Potency [8] | Potency [9] | Potency [10] | Potency [11] | Potency [12] | Potency [13] | Potency [14] | Potency [15] | outcome [16] | Potency [18] | Potency [19]

Clc1cc(Cl)c2c(c1)N=C1CCCCCN1C2
active: Potency [3] 21.3 µM | Potency [5] 23.9 µM
inactive: Potency [1] | Potency [2] | outcome [4] | Potency [6] | Potency [7] | Potency [8] | Potency [9] | Potency [10] | Potency [11] | Potency [12] | Potency [13] | Potency [14] | Potency [15] | outcome [16] | Potency [18] | Potency [19]

CCC(C(=O)O)c1ccc(N2Cc3ccccc3C2=O)cc1 (configuration not stated)
inactive: Potency [1] | Potency [2] | Potency [3] | outcome [4] | max response [5] -1.19% | Potency [6] | Potency [7] | Potency [8] | Potency [9] | Potency [10] | Potency [11] | Potency [12] | Potency [13] | Potency [15] | outcome [16] | Potency [20] | Potency [17] | Potency [19]

CCCCCCCCCCCCCCCCCCCl
inactive: activity change, negative = cytotoxic [1] 2.37% [at 6.97 µM] | cytotoxicity increase [2] -1.51% [at 6.97 µM] | activity change, negative = cytotoxicity [3] 3.04% [at 6.97 µM] | viability change, negative = cytotoxic [4] -0.0977% [at 6.97 µM] | max response [5] 5.75% | activity change [6] 2.36% [at 6.97 µM, hits give high values] | cytotoxicity increase [7] -7.85% [at 6.97 µM] | activity change, negative = cytotoxic [8] 2.68% [at 6.97 µM] | cytotoxicity [9] -10.6% [at 6.97 µM] | cytotoxicity increase [10] -13.3% [at 6.97 µM] | activity change, negative = cytotoxicity [11] 8.32% [at 6.97 µM] | cytotoxicity increase [12] 3.09% [at 6.97 µM] | cytotoxicity [13] 0.682% [at 6.97 µM] | cytotoxicity increase [14] -12.9% [at 6.97 µM] | activity change, negative = cytotoxic [16] -0.256% [at 6.97 µM] | activity change, negative = cytotoxicity [20] 2.37% [at 6.97 µM] | activity change, negative = cytotoxicity [17] 0.0634% [at 6.97 µM] | activity change, negative = cytotoxicity [19] 4.46% [at 6.97 µM]

O=C(O)c1ccc2cc(O)ccc2c1
inactive: Potency [1] | Potency [2] | Potency [3] | outcome [4] | max response [5] -17.3% | Potency [6] | Potency [7] | Potency [8] | Potency [9] | Potency [10] | Potency [11] | Potency [12] | Potency [13] | Potency [14] | outcome [16] | Potency [20] | Potency [17] | Potency [18] | Potency [19]

CC(O)C(C)O (configuration not stated)
inactive: Potency [1] | Potency [2] | Potency [3] | outcome [4] | max response [5] 12.1% | Potency [6] | Potency [7] | Potency [8] | Potency [9] | Potency [10] | Potency [11] | Potency [12] | Potency [13] | Potency [14] | Potency [15] | outcome [16] | Potency [17] | Potency [18] | Potency [19]
